Source: PubChem (Sanford-Burnham Center for Chemical Genomics)
tim23-1 inh: growth inhibitors of tim23-1 mutant yeast. inhibition, % at 20 µM. S. cerevisiae tim23-1 growth, BacTiter-Glo luminescence, 24 h. 330,000 compounds, 1.3% hits. AID 463212;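 active = growth inhibition of the mutant yeast at or above 50%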;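 note: temperature-sensitive mutant grown at 25 °C; plate controls were DMSO-treated mutant yeast for no effect and medium wells lacking yeast for full effect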
tim10-1 inh: tim10-1 yeast growth inhibition | S. cerevisiae tim10-1 ts strain growth, BacTiter-Glo, 24 h | inhibition, % at 20 µM | 330,000 compounds, 2.2% hits;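 active = inhibition of at least 40%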;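 note: mutant grown at 25 °C; 0% = DMSO wells with yeast and 100% = wells holding no yeast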
TIM10 inh: inhibits growth of TIM10 yeast strain; S. cerevisiae TIM10 strain growth, BacTiter-Glo luminescence, 24 h; inhibition, % at 10 µM; 330,000 compounds, 1.4% hits; AID 463195;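 active = inhibition of 40% or more at the single tested concentration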;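 note: wild-type TIM10 isogenic control strain grown at permissive 25 °C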
NALP1 inh: blocks the NALP1 inflammasome reconstituted in yeast. S. cerevisiae NALP1/ASC/caspase-1 growth, X-gal OD620, 72 h. inhibition, % at 10 µM. 280,000 compounds, 0.61% hits. AID 2071; in the data active = inhibition mostly above about 24%, no sharp cut-off; inactive = mostly below about 32%
NLRP3 yeast inh: blocks the NALP3 inflammasome reconstituted in yeast. inhibition, % at 10 µM. Yeast reconstituted NLRP3/ASC/caspase-1, beta-gal luminescence, 24 h. AID 2825. 330,000 compounds, 0.39% hits;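 active = inhibition of 50% or more; inactive = inhibition below 50%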;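 note: plate controls were induced DMSO wells for no effect and uninduced yeast grown without galactose for full effect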
tim10-1 confirm: tim10-1 yeast growth inhibition, confirmed. S. cerevisiae tim10-1 ts strain growth, BacTiter-Glo, 24 h. 7,400 compounds, 56% hits. inhibition, % at 20 µM. shares compounds with tim10-1 inh;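 active = inhibition of yeast growth at or above a set limit in either of two repeat tests at 20 µM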;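 note: tim10-1 mutant grown at permissive 25 °C to find synthetic lethal compounds; 0% = DMSO yeast wells and 100% = medium wells without yeast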
The depositor's hits bear a star; . = no result shown. This is a sample that favours compounds with a hit; in the whole collection about 4% have one here.

SMILES	tim23-1 inh	tim10-1 inh	TIM10 inh	NALP1 inh	NLRP3 yeast inh	tim10-1 confirm
O=C(Cc1ncc(C(F)(F)F)cc1Cl)N1CCN(c2ccc(F)cc2)CC1	22	18	5	.	9	.
C=CC[C@@H](CC(=O)NCCO)C(=O)N[C@@H](COC(=O)[C@@H](CC=C)CC(=O)OC(C)(C)C)Cc1c[nH]c2ccccc12	6	8	1	.	4	.
CCOc1ccccc1-c1nc(CN2CCN(C(=O)c3ccco3)CC2)c(C)o1	39	41*	16	12	1	22
CCC(=O)Nc1nnc(S(=O)(=O)N2CCc3ccccc32)s1	7	49*	1	-1	21	6
O=C1NCCc2c1[nH]c1ccccc21	6	4	-2	-11	5	.
COc1ccc(N(C(=O)CCl)C(C(=O)NC2CCCCC2)c2cccnc2)cc1 (stereo not given)	31	41*	33	5	14	32*
CCc1ccc(NC(=O)C2CCN(S(=O)(=O)c3ccc4[nH]c(=O)ccc4c3)CC2)cc1	-12	-10	-24	23	14	.
Cc1ccc(N=Nc2c(O)n(CN3CCOCC3)c3ccccc23)cc1	13	44*	30	5	25	32*
O=C1c2ccccc2S(=O)(=O)c2cc(C(=O)N(c3ccccn3)c3ccccn3)ccc21	21	41*	-4	37	8	14
CC(C)C1OC(c2cccc(NC(=O)c3cccs3)c2)OCC1(C)C (stereo not given)	23	44*	39	-2	-6	32*
O=C(c1ccco1)N1CCN(c2ncnc3scc(-c4cccs4)c23)CC1	38	46*	10	12	10	30
CCCCn1c(N)c(N(CC(C)C)C(=O)c2ccc(-c3ccc([N+](=O)[O-])cc3)o2)c(=O)[nH]c1=O	-8	4	8	.	6	.
Cc1cccc(NC(=O)C2CC(O)CN2C(=O)Oc2ccccc2)c1 (stereo not given)	7	-2	3	11	9	.
CC(C)N(C(=O)c1nn(C)c2c1CSc1ccccc1-2)C1CCCCC1	48	50*	9	4	17	12
Cc1ccc(NC(=O)CS(=O)Cc2nc(-c3ccc(C)cc3)oc2C)cc1 (stereo not given)	20	40*	22	6	9	14
Cc1cc(C)c2nc(N(CCN(C)C)C(=O)c3ccc(S(=O)(=O)N(C)CC4CCCO4)cc3)sc2c1 (stereo not given)	22	42*	15	27	8	3
CC(CN1CCCCC1)NC(=O)c1cccs1 (stereo not given)	13	5	-5	0	6	.
O=C(Nc1ccnn1C1CCN(C(=O)c2cccc(Cl)c2)CC1)C1CCOC1 (stereo not given)	-14	0	-1	4	19	.
O=C(c1ccc(Cl)c([N+](=O)[O-])c1)N1CCN(c2ccccn2)CC1	1	11	-32	31	16	.
Nc1cc(S(=O)(=O)N2CCCCC2)ccc1N1CCCCC1	34	45*	24	.	25	27
CC(=O)Nc1ccc(S(=O)(=O)Nc2cccc(-c3nc4ccccc4o3)c2)cc1	-2	28	28	0	6	.
CS(=O)(=O)CC(=O)Nc1ccc2nc3n(c(=O)c2c1)CCCCC3	9	-4	-13	2	2	.
CC(C)c1nnc2c(N(C)S(=O)(=O)c3ccccc3)nc3ccccc3n12	30	43*	8	8	-6	-28
COc1cc(CN2C(=O)C(NC(=O)c3ccco3)(C(F)(F)F)C3=C2CC(C)(C)CC3=O)cc(OC)c1 (stereo not given)	43	47*	10	20	12	27
COc1cc2c(cc1NC(=O)Nc1ccc(C)cc1)oc1ccccc12	13	43*	30	-6	5	41*
SMILES	tim23-1 inh	tim10-1 inh	TIM10 inh	NALP1 inh	NLRP3 yeast inh	tim10-1 confirm
Cc1ccc(NS(=O)(=O)c2cccc(C(=O)NCC(c3ccco3)N3CCCC3)c2)cc1 (stereo not given)	0	8	-2	.	14	.
CCC(=O)Nc1cccc(C(=O)/C=C/c2ccccc2)c1	34	42*	20	14	26	43*
Cc1c(C(=O)N2CCN(Cc3ccc4c(c3)OCO4)CC2)sc2ncnc(N3CCN(c4ccccc4F)CC3)c12	20	41*	24	6	19	0
CN(C)CCC(=O)C(Cc1ccccc1)c1ccccc1 (stereo not given)	31	45*	23	.	5	45*
COc1ccc(NS(=O)(=O)c2ccc3oc4ccccc4c3c2)cn1	46	44*	24	-1	10	36*
CCSc1nnc(NC(=O)c2ccccc2)s1	30	1	4	46	43	.
COc1ccccc1NC(=O)CN1CC(=O)Nc2ccccc21	11	2	6	-22	1	.
Cn1c(O)c(N=NC(=O)C2COc3ccccc3O2)c2ccccc21 (stereo not given)	39	22	21	-6	0	.
